Measured values as given in ChEMBL document CHEMBL3988442, “University of Dundee, Small-Polar-MMV Screening Library” (2021).
Out of some 69,000 compounds screened, about 950 (1.4%) showed an effect of 50% or more. What follows is part of a selection rich in strong results, with near analogues and random picks from the rest.

These compounds were tested on Mycobacterium tuberculosis (assay: Cornell M. t heat shock assay; also: in the data most compounds retested in dose-response had high values).
Format: functional, organism-based
Set-up: dose or concentration left out as unconfirmed

SMILES	Percent Effect [%]
CCn1nc(CC(C)C)cc1C(=O)NCCn1cccc1	49.17
COC(=O)C(NC(=O)c1ccc(NC2CC2)nc1)c1ccccc1 (stereo not drawn)	51.61
Cc1ccc(CN2CCn3c(CN(C)C(C)C)cnc3C2)s1.O=C(O)C(F)(F)F.O=C(O)C(F)(F)F	-14.26
C[C@H]1CN(CC2CCOCC2)C[C@@]12CCN(Cc1cccnc1)C2=O.O=C(O)C(F)(F)F.O=C(O)C(F)(F)F	4.288
CCOCC(=O)Nc1cccnc1-n1ccnc1C	3.015
Cc1cccn2cc(CN3CCCC(c4noc(C5CC5)n4)C3)nc12 (stereo not drawn)	100.9
NCC1CCC2(CCN(C(=O)c3ccccn3)CC2)CO1.O=C(O)C(F)(F)F.O=C(O)C(F)(F)F (stereo not drawn)	3.829
CC(C)(C)c1cn2c(n1)C(CNCc1ccccn1)CCC2 (stereo not drawn)	70.45
O=C(O)C(F)(F)F.O=C(c1cnccn1)N1CC2(CCN(Cc3ccsc3)C2)C1	-14.16
Cc1cc(C(F)(F)F)nc(CCNC(C)Cn2cncn2)n1 (stereo not drawn)	16.73
Cc1cc2cccc(NC(=O)N3CC[C@@H]4CC[C@H](C3)N4C)c2o1	25.84
CCc1nnc(CN(C)Cc2cccc(C(=O)Nc3ccnn3C)c2)o1	2.892
Clc1ccccc1CCN1CCN(c2ccc3nncn3n2)CC1	33.42
CN1CCOCC2(CCCN(C(=O)Cc3ccncc3)C2)C1.O=C(O)C(F)(F)F (stereo not drawn)	-28.6
CC(C)c1noc(CS(=O)(=O)CC(=O)NCc2cccs2)n1	58.74
COc1ncccc1C(=O)N1CC[C@]2(C[C@@H](Oc3cccnc3)CO2)C1.O=C(O)C(F)(F)F.O=C(O)C(F)(F)F	-28
CCOC1COC2(CCN(c3cccc(C)n3)CC2)C1.O=C(O)C(F)(F)F (stereo not drawn)	-0.3848
CC1CCN(CCCNC(=O)NC(C)c2nncn2C)CC1 (stereo not drawn)	68.75
COCC(=O)N1CCCC1c1ccnc(Nc2cnccn2)n1 (stereo not drawn)	-1.39
COc1cccc(CNCc2ccc(F)cc2Cl)c1O	10.28
O=C(CN1C[C@H]2CC[C@@H]1CN(Cc1ccccn1)C2)Nc1ccccc1	12.62
O=C(N1CCCO1)[C@@]12CCO[C@@H]1CCN(Cc1ccc(F)cc1)C2.O=C(O)C(F)(F)F	-15.72
Cc1ccc(C(=O)Nc2cn[nH]c2)cc1	-8.204
O=C(O)C(F)(F)F.O=C(c1ccco1)N1CCO[C@@H]2CN(CC3CC3)CC[C@@H]2C1	-6.108
O=C1c2cnc(N3CCCC3)nc2CN1C1CCS(=O)(=O)C1 (stereo not drawn)	9.039
CCc1ncc(C(=O)N2CCCN(C3CCCC3)CC2)cn1	-5.155
Cc1ccc(CN2C[C@@H]3CCN(Cc4cccnc4)C(=O)[C@H]3C2)s1.O=C(O)C(F)(F)F.O=C(O)C(F)(F)F	-19.89
CN(C)CCN1CCCC12CCN(C(=O)c1cccnc1)CC2.O=C(O)C(F)(F)F.O=C(O)C(F)(F)F	-6.366
